# Results filed as inconclusive are left out. Activity calls are given as the source filed them. Rule for the calls, unless noted: active = hit-call score of the fitted dose curve at least 0.9, where 1 is the maximum; inconclusive = response in the unintended direction; inactive = score below 0.9.
# What was measured:
# [1] = target: Retinoic acid receptor alpha (Homo sapiens) (UniProt P10276); assay: ATG_DR5_RAR_CIS: Attagene CIS-FACTORIAL HepG2 Assay for human Retinoic Acid Receptor Alpha (RARE), DR5 submotif (AID 2282934; active = hit-call score of the fitted dose curve at least 0.9, where 1 is the maximum; inactive = score below 0.9); conditions: HepG2 Attagene cis-factorial RARE DR5 reporter, mRNA; actives raise or lower the signal
# Retinoic acid receptor alpha (Homo sapiens), sequence (P10276 whole entry, looked up): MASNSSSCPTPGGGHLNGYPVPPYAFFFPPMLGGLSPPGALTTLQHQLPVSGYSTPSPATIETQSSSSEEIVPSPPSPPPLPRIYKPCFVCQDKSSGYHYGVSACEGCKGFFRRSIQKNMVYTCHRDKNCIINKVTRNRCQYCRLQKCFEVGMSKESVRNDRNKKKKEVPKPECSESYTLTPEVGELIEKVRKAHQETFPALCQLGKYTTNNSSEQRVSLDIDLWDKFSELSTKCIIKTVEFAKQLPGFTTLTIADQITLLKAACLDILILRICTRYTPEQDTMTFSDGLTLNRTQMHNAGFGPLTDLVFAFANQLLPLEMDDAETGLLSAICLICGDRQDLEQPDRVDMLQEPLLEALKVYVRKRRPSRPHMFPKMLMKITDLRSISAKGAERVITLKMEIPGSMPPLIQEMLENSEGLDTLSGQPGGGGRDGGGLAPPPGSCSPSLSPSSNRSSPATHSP
# Method in brief: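 HepG2 cells transiently transfected with multiplexed reporter units under cis (DR5 RARE) promoters, so endogenous transcription factor activity is measured. After 24 h compound exposure, reporter mRNA is quantified by RT-PCR with fluorescent labelling and capillary electrophoresis; bidirectional fitting versus DMSO.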
# [2] = ATG_PPRE_CIS: Attagene CIS-FACTORIAL HepG2 Assay for human Peroxisome Proliferator-activated Response Element (PPRE) (AID 2282958; active = hit-call score of the fitted dose curve at least 0.9, where 1 is the maximum; inactive = score below 0.9); conditions: HepG2 PPRE cis-element reporter, Attagene transcription factor profiling; actives raise or lower the signal
# Method in brief: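 Read-out: fluorescent reporter mRNA fragments resolved by capillary electrophoresis after RT-PCR. HepG2 cells carried transiently transfected PPRE-driven cis reporter constructs and were dosed for 24 h; gain or loss of signal fitted relative to DMSO.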
# [3] = ATG_GAL4_TRANS: Attagene TRANS-FACTORIAL HepG2 Assay for GAL4 (Internal Marker) (AID 2282976); conditions: HepG2 Attagene TRANS GAL4 internal marker reporter
# Method in brief: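 HepG2 cells transiently transfected with multiplexed GAL4-UAS reporter constructs were dosed for 24 h. Reporter mRNA was measured by RT-PCR, 6-FAM primer extension, HpaI digestion and capillary electrophoresis, and gain of signal was fitted relative to DMSO.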
# [4] = target: Oxysterols receptor LXR-alpha (Homo sapiens) (UniProt Q13133); assay: ATG_LXRa_TRANS: Attagene TRANS-FACTORIAL HepG2 Assay for human Liver X Receptor alpha (LXRa) (AID 2282980); conditions: HepG2 Attagene TRANS reporter, LXRa transactivation
# Oxysterols receptor LXR-alpha (Homo sapiens), sequence (Q13133 whole entry, looked up, the tested form may be a part): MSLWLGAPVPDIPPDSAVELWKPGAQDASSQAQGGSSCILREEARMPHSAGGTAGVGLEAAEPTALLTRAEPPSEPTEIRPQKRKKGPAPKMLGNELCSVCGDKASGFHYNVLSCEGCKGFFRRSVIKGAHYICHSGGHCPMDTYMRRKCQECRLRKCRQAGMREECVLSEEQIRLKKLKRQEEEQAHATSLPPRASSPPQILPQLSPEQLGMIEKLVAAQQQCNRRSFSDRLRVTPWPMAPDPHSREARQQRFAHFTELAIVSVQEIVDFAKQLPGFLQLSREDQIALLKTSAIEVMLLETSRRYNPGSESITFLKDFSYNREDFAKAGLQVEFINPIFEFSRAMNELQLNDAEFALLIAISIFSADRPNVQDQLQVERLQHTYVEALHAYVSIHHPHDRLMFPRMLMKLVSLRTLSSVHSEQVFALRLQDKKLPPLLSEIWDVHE
# Method in brief: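 HepG2 cells were transiently transfected with multiplexed reporter units driven by chimeric LXRa–GAL4 fusion proteins, then dosed for 24 h. Reporter mRNA was quantified by RT-PCR, fluorescent labelling and capillary electrophoresis; gain of signal fitted against DMSO baseline.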
# [5] = target: Oxysterols receptor LXR-beta (Homo sapiens) (UniProt P55055); assay: ATG_LXRb_TRANS: Attagene TRANS-FACTORIAL HepG2 Assay for human Liver X Receptor beta (LXRb) (AID 2282981); conditions: HepG2 Attagene TRANS GAL4-LXRb reporter, mRNA
# Oxysterols receptor LXR-beta (Homo sapiens), sequence (P55055 whole entry, looked up, the tested form may be a part): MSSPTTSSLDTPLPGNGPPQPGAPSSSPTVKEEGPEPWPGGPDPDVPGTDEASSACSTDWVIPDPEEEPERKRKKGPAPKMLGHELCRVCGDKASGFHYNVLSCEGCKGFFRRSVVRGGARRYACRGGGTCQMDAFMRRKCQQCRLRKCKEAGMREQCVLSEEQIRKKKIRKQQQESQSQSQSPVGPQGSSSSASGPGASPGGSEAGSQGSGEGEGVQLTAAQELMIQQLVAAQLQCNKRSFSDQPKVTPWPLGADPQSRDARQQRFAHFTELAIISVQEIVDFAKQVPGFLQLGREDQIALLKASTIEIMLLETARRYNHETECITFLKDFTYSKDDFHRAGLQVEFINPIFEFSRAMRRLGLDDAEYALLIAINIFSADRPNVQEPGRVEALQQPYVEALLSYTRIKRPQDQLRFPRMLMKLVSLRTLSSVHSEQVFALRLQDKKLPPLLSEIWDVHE
# Method in brief: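 HepG2 cells transiently transfected with multiple reporter transcription units carrying chimeric NR-Gal4 proteins acting on GAL4-UAS reporters; compound exposure 24 h. Reporter mRNA quantified by RT-PCR, 6-FAM labelling, HpaI digestion and capillary electrophoresis; gain of signal versus DMSO.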
# [6] = ATG_M_06_TRANS: Attagene TRANS-FACTORIAL HepG2 Assay for M06 Transcription Factor (Internal Marker) (AID 2282983); conditions: HepG2 Attagene TRANS M06 internal marker reporter;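 note: reporter transcript level by RT-PCR then capillary electrophoresis fluorescence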
# Method in brief: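 HepG2 cells transiently transfected with multiplexed GAL4-UAS reporter transcription units; after 24 h compound exposure, reporter mRNA measured by RT-PCR, FAM-labelled primer extension, HpaI digestion and capillary electrophoresis. Gain-of-signal fitted versus DMSO baseline; background control readout.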
# [7] = target: human Peroxisome Proliferator-activated Receptor delta (PPARd), PPARD (gene 5467) (UniProt Q03181); assay: ATG_PPARd_TRANS: Attagene TRANS-FACTORIAL HepG2 Assay for human Peroxisome Proliferator-activated Receptor delta (PPARd) (AID 2283002)
# human Peroxisome Proliferator-activated Receptor delta (PPARd), PPARD (gene 5467), sequence (Q03181 whole entry, looked up, the tested form may be a part): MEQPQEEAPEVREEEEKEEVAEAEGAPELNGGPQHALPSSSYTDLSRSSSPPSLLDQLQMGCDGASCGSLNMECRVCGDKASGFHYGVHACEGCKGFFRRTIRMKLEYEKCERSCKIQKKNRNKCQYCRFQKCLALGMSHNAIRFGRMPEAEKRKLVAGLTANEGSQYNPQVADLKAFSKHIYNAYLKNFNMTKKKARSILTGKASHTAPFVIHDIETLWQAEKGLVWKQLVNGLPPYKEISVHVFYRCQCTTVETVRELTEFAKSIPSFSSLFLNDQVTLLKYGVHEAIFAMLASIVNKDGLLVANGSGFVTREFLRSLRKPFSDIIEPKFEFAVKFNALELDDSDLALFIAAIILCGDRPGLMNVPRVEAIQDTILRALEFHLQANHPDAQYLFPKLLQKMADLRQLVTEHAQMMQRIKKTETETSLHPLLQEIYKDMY
# Method in brief: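 HepG2 cells transiently transfected with multiplexed GAL4-UAS reporter units and exogenous chimeric NR-Gal4 proteins; 24 h compound exposure. Reporter mRNA measured by RT-PCR, 6-FAM labelling, HpaI digestion and capillary electrophoresis; gain of signal versus DMSO.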
# [8] = target: Retinoic acid receptor RXR-alpha (Homo sapiens) (UniProt P19793); assay: ATG_RXRa_TRANS: Attagene TRANS-FACTORIAL HepG2 Assay for human Retinoid X Receptor alpha (RXRa) (AID 2283012)
# Retinoic acid receptor RXR-alpha (Homo sapiens), sequence (P19793 whole entry, looked up, the tested form may be a part): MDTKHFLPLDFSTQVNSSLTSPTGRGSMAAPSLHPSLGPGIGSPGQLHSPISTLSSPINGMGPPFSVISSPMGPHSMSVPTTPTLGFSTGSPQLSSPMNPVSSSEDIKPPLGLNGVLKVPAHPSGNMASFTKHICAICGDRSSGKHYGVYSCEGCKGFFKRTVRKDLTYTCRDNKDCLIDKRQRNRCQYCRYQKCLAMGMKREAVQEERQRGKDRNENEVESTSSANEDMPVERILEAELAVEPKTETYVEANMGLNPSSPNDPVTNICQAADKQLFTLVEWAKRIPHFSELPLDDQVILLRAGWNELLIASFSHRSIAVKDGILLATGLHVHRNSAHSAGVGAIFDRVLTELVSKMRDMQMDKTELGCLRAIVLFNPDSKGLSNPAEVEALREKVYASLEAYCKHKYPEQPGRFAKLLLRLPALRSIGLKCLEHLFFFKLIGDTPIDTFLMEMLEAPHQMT
# Method in brief: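 HepG2 cells transiently transfected with multiplexed GAL4-UAS reporter units and chimeric NR-GAL4 fusions, dosed 24 h. Reporter mRNA measured by RT-PCR, FAM labelling, HpaI digestion and capillary electrophoresis; gain-of-signal fitted relative to DMSO baseline.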
# [9] = target: human Thyroid Receptor alpha (THRa1), THRA (gene 7067) (UniProt P10827); assay: ATG_THRa1_TRANS: Attagene TRANS-FACTORIAL HepG2 Assay for human Thyroid Receptor alpha (THRa1) (AID 2283014)
# human Thyroid Receptor alpha (THRa1), THRA (gene 7067), sequence (P10827 whole entry, looked up, the tested form may be a part): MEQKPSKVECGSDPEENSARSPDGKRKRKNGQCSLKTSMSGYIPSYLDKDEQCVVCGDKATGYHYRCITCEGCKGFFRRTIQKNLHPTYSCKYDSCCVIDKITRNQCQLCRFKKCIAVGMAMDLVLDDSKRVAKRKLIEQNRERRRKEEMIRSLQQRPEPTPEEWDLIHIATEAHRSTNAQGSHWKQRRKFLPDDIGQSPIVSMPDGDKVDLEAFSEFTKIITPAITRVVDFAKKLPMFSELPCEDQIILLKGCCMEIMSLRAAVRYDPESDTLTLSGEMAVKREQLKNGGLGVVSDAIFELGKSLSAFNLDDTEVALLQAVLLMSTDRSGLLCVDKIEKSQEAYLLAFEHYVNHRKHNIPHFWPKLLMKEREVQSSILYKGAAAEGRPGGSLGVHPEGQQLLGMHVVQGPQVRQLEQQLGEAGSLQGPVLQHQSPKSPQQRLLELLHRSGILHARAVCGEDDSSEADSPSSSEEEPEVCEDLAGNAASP
# Method in brief: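 HepG2 cells transiently transfected with multiplexed GAL4-UAS reporter units for exogenous chimeric THRa1-Gal4; reporter mRNA measured 24 h after dosing by RT-PCR, 6-FAM labelling, HpaI digestion and capillary electrophoresis. Gain-of-signal fitted versus DMSO baseline.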
# [10] = TOX21_p53_BLA_p3_viability: Viability Assessment in the Tox21 HCT-116 p53 Agonism Beta-lactamase Assay, Phase 3 (AID 2283593);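 note: cells exposed to compound for 16 h before reading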
# Method in brief: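 HCT-116 cells (4000/well) rested 5 h at 37C, then got DMSO compounds by pin tool (217-fold dilution) for 16 h at 37C, 5% CO2. After the bla read, CellTiter-Glo was added and luminescence read at 30 min, room temperature.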
# [11] = CCTE_Harrill_HTTr_Viability_MCF7: CCTE's 6-hour Cell Viability Assessment for the High-Throughput Transcriptomics (HTTr) Platform, in MCF-7 cells cultured in DMEM + 10% fetal bovine serum, Harrill Lab (AID 2284010; active = hit-call score of the fitted dose curve at least 0.9, where 1 is the maximum; inactive = score below 0.9)
# Method in brief: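 Membrane integrity was scored by high-content imaging of propidium iodide dye exclusion after a 6 h exposure across an eight-point dilution series. Data were fitted bidirectionally relative to DMSO as negative control and baseline.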
# [12] = ATG_ERE_CIS: Attagene CIS-FACTORIAL HepG2 Assay for Estrogen Response Element (ERE) (AID 2282940; active = hit-call score of the fitted dose curve at least 0.9, where 1 is the maximum; inactive = score below 0.9); conditions: HepG2 ERE cis-reporter, Attagene RNA transcript; actives raise or lower the signal
# Method in brief: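 HepG2 cells transiently transfected with cis-promoter-driven multiplexed reporter transcription units report endogenous TF activity. After 24 h compound exposure, reporter mRNA is quantified by RT-PCR with capillary electrophoresis fluorescence; bidirectional fitting versus DMSO baseline.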
# [13] = target: Bile acid receptor (Homo sapiens) (UniProt Q96RI1); assay: ATG_IR1_CIS: Attagene CIS-FACTORIAL HepG2 Assay for human Nuclear Receptor Subfamily 1 Group H Member 4 (NR1H4), IR1 submotif (AID 2282946; active = hit-call score of the fitted dose curve at least 0.9, where 1 is the maximum; inactive = score below 0.9); conditions: IR1 reporter transcription, actives raise or lower the signal
# Bile acid receptor (Homo sapiens), sequence (Q96RI1 whole entry, looked up): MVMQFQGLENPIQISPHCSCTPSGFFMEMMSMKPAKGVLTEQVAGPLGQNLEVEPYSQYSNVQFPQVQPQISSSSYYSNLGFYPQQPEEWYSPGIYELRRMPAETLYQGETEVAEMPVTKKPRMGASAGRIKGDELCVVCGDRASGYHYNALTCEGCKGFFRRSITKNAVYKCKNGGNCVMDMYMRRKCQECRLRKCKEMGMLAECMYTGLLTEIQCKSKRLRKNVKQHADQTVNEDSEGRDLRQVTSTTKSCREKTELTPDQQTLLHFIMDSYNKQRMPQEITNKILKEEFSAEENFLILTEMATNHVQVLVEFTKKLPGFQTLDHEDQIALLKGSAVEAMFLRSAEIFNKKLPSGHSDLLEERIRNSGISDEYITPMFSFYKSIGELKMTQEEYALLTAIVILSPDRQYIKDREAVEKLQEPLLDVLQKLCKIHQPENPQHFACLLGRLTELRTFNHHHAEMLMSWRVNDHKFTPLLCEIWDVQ
# Method in brief: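 Transient MRTU transfection, HepG2; 24 h dosing; RNA → RT-PCR → 6-FAM primer extension → HpaI digest → capillary electrophoresis fluorescence. Gain/loss of signal fitted relative to DMSO.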
# [14] = target: Nuclear receptor subfamily 1 group I member 3 (Homo sapiens) (UniProt Q14994); assay: ATG_CAR_TRANS: Attagene TRANS-FACTORIAL HepG2 Assay for human Constitutive Androstane Receptor (CAR) (AID 2282969); conditions: HepG2 Attagene TRANS-FACTORIAL CAR reporter;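 note: activators raise reporter mRNA above DMSO so AC50 marks induction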
# Nuclear receptor subfamily 1 group I member 3 (Homo sapiens), sequence (Q14994 whole entry, looked up, the tested form may be a part): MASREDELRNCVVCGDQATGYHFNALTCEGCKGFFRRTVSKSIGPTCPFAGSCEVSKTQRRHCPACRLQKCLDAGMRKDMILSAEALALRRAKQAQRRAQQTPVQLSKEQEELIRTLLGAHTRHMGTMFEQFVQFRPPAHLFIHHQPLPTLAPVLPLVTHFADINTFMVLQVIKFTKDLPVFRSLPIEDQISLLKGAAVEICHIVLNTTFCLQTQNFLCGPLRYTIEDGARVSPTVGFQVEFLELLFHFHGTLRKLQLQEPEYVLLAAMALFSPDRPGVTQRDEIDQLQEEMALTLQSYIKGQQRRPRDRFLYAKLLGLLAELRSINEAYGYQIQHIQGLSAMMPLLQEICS
# Method in brief: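 HepG2 cells transiently transfected with multiplexed GAL4-UAS reporter units expressing chimeric NR-Gal4 proteins; compound exposure 24 h. Reporter mRNA measured by RT-PCR, 6-FAM labelling, HpaI digestion and capillary electrophoresis; gain-of-signal fitted against DMSO baseline.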
# [15] = target: Estrogen receptor (Homo sapiens) (UniProt P03372); assay: ATG_ERa_TRANS: Attagene TRANS-FACTORIAL HepG2 Assay for human Estrogen Receptor alpha (ERa) (AID 2282970); conditions: HepG2 Attagene TRANS ERa GAL4 reporter, mRNA
# Estrogen receptor (Homo sapiens), sequence (P03372 whole entry, looked up, the tested form may be a part): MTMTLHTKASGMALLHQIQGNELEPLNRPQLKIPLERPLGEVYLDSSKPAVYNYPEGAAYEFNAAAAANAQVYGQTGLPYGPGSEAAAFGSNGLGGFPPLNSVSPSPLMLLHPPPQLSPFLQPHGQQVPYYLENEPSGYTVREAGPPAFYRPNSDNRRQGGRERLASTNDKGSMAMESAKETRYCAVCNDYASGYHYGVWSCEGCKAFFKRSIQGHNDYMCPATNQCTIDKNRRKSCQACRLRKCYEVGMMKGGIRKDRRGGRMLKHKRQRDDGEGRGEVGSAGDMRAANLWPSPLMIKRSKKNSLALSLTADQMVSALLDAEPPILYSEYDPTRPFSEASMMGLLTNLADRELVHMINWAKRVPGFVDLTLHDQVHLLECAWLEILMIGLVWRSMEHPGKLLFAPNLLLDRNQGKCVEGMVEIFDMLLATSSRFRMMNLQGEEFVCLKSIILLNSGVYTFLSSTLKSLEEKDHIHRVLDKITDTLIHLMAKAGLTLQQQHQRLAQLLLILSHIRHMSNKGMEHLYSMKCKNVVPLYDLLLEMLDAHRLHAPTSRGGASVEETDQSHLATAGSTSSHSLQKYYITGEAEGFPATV
# Method in brief: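 HepG2 cells transiently transfected with multiplexed GAL4-UAS reporter units; ERa activity read via exogenous chimeric NR-Gal4 protein. After 24 hour compound exposure, reporter mRNA measured by RT-PCR with 6-FAM labelling and capillary electrophoresis; gain-of-signal fitted relative to DMSO.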
# [16] = target: human RAR-related Orphan Receptor beta (RORb), RORB (gene 6096) (UniProt Q92753); assay: ATG_RORb_TRANS: Attagene TRANS-FACTORIAL HepG2 Assay for human RAR-related Orphan Receptor beta (RORb) (AID 2283010)
# human RAR-related Orphan Receptor beta (RORb), RORB (gene 6096), sequence (Q92753 whole entry, looked up, the tested form may be a part): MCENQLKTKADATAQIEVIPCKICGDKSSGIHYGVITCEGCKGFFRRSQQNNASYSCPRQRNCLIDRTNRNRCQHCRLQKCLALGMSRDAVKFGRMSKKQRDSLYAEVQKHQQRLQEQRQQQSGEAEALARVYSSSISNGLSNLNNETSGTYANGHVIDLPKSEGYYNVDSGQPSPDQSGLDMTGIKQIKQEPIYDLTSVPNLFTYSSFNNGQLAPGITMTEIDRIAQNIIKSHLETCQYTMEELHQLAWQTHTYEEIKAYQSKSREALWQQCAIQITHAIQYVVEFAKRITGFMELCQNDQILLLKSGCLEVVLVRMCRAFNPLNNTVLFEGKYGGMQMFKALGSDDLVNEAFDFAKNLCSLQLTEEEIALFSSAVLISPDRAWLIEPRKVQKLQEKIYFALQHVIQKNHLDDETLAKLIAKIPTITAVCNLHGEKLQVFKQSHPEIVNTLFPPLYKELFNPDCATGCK
# Method in brief: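 HepG2 cells were transiently transfected with multiplexed GAL4-UAS reporter units expressing chimeric nuclear receptor–GAL4 proteins, then dosed for 24 h. Reporter mRNA was quantified by RT-PCR with fluorescent labelling and capillary electrophoresis; gain of signal was fitted relative to DMSO.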
# [17] = target: human RAR-related Orphan Receptor gamma (RORg), RORC (gene 6097) (UniProt P51449); assay: ATG_RORg_TRANS: Attagene TRANS-FACTORIAL HepG2 Assay for human RAR-related Orphan Receptor gamma (RORg) (AID 2283011)
# Method in brief: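 Readout: reporter transcript induction (RT-PCR, fluorescent primer extension, capillary electrophoresis) after 24 h compound exposure of transiently transfected HepG2 cells carrying a RORg-Gal4 chimera and GAL4-UAS reporters; DMSO served as baseline, with increasing signal fitted.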
# [18] = ATG_XTT_Cytotoxicity: Cytotoxicity Assessment in the Attagene TRANS-FACTORIAL HepG2 Assay (AID 2283584)
# Method in brief: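 HepG2 human liver cells, transiently transfected with multiple GAL4-UAS reporter units, were dosed and read at 24 h by XTT as cell number. Loss of signal was fitted relative to DMSO negative control baseline.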
# [19] = TOX21_p53_BLA_p4_viability: Viability Assessment in the Tox21 HCT-116 p53 Agonism Beta-lactamase Assay, Phase 4 (AID 2283597);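 note: hits lower the luminescence signal meaning cytotoxicity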
# Method in brief: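 HCT116 p53-bla cells (4000/well) rested 5 h at 37C, then received compounds in DMSO (217-fold dilution) for 16 h at 37C, 5% CO2. CellTiter-Glo was added after the CCF4-AM read, and luminescence was read after 30 min at room temperature.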
# [20] = target: human Vitamin D Receptor (VDR), VDR (gene 7421) (UniProt P11473); assay: ATG_VDR_TRANS: Attagene TRANS-FACTORIAL HepG2 Assay for human Vitamin D Receptor (VDR) (AID 2283022)
# Method in brief: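 HepG2 cells were transiently transfected with multiple GAL4-UAS reporter units, so signal reflects exogenous chimeric receptor-Gal4 activity. After 24 h compound exposure, reporter mRNA was measured by RT-PCR, fluorescent labelling and capillary electrophoresis, fitted for gain of signal versus DMSO.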
smiles,measurement,setting,value
CCOC(=O)N(C)N=O,outcome,[1],inactive
same,outcome,[2],inactive
same,outcome,[3],inactive
same,outcome,[4],inactive
same,outcome,[5],inactive
same,outcome,[6],inactive
same,outcome,[7],inactive
same,outcome,[8],inactive
same,outcome,[9],inactive
same,outcome,[10],inactive
same,outcome,[11],inactive
CCCC=NO,AC50,[12],43.5 µM (active)
same,outcome,[13],inactive
same,outcome,[14],inactive
same,outcome,[15],inactive
same,outcome,[3],inactive
same,outcome,[4],inactive
same,outcome,[5],inactive
same,outcome,[16],inactive
same,outcome,[17],inactive
same,outcome,[8],inactive
same,outcome,[9],inactive
same,outcome,[18],inactive
same,outcome,[10],inactive
C=CCN(CC=C)C(=O)C(Cl)Cl,outcome,[2],inactive
same,outcome,[14],inactive
same,outcome,[3],inactive
same,outcome,[7],inactive
same,outcome,[8],inactive
same,outcome,[18],inactive
same,outcome,[10],inactive
same,outcome,[19],inactive
same,outcome,[11],inactive
O=c1c2ccccc2c(=O)c2c1cc(Cl)c1[nH]c3c([nH]c12)c(Cl)cc1c(=O)c2ccccc2c(=O)c13,outcome,[12],inactive
same,outcome,[13],inactive
same,outcome,[14],inactive
same,outcome,[15],inactive
same,outcome,[6],inactive
same,outcome,[7],inactive
same,outcome,[16],inactive
same,outcome,[17],inactive
same,outcome,[8],inactive
same,outcome,[10],inactive
same,outcome,[19],inactive
COc1ncc(F)c2nc(S(=O)(=O)Nc3c(F)cccc3F)nn12,outcome,[12],inactive
same,outcome,[15],inactive
same,outcome,[3],inactive
same,outcome,[4],inactive
same,outcome,[8],inactive
same,outcome,[18],inactive
same,outcome,[11],inactive
SCc1ccco1,outcome,[12],inactive
same,outcome,[13],inactive
same,outcome,[2],inactive
same,outcome,[14],inactive
same,AC50,[15],54.1 µM (active)
same,outcome,[6],inactive
same,outcome,[7],inactive
same,outcome,[20],inactive
Cc1ncc(C[n+]2csc(CCO)c2C)c(N)n1,outcome,[1],inactive
same,outcome,[2],inactive
same,outcome,[3],inactive
same,outcome,[5],inactive
same,outcome,[16],inactive
same,outcome,[10],inactive
CC(C)(Cl)Cl,outcome,[1],inactive
same,outcome,[14],inactive
same,outcome,[3],inactive
same,outcome,[4],inactive
same,outcome,[5],inactive
same,outcome,[7],inactive
same,outcome,[18],inactive
same,outcome,[10],inactive
same,outcome,[11],inactive
CC(C)[C@@H](C(=O)O[C@@H](C#N)c1cccc(Oc2ccccc2)c1)c1ccc(Cl)cc1,outcome,[2],inactive
same,outcome,[14],inactive
same,outcome,[3],inactive
same,outcome,[6],inactive
same,outcome,[7],inactive
same,outcome,[9],inactive
same,outcome,[19],inactive
same,outcome,[11],inactive

# Reference: PubChem BioAssay (EPA / NIEHS)
